# Reference: PubChem BioAssay (NCATS)
# “And” between values parts separate entries of the source, which are not always exact repeats. Equal values may be shown once. A number with no mark means an inactive call. Results filed as inconclusive are left out. Where a call stands in place of a potency, no number is given. The source made the active and inactive calls. Unless noted, calls follow the shape of the dose curve; as a rule, active = well fitted curve in the direction sought with a large enough effect; inconclusive = small, poorly fitted or top-dose-only effect, or another doubt; inactive = no such curve, though single readings can be large; an effect the other way counts as inactive or inconclusive.
# Columns and labels:
# [1] = Confirmation and Secondary Assay for Modulators of Hemoglobin Beta Chain Splicing at IVS2 654 locus (AID 910);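 also: HeLa cells stably carrying EGFP split by mutant beta-globin IVS2-654 intron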
# Method in brief: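 HeLa cells stably expressing EGFP interrupted by β-globin IVS2-654 intron, seeded overnight in Opti-MEM/2% FCS, then treated 2 days at 37 °C. Restored splicing read as total peak GFP intensity per well by laser scanning cytometry (488 nm excitation, 500–520 nm emission); 500 nM antisense PNA as control.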
# [2] = Confirmation and Secondary Assay for Modulators of Hemoglobin Beta Chain Splicing at IVS2 705 locus (AID 930);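 also: HeLa cells stably expressing the EGFP-705 splicing reporter; GFP fluorescence per well restored by corrected splicing of the IVS2-705 intron in EGFP; series mostly up to about 46 µM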
# Method in brief: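 Secondary splice-site specificity test uses HeLa expressing CMV-driven EGFP interrupted by IVS2-705; cells were treated 2 days at 37C with 500 nM antisense PNA as positive control.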
# [3] = qHTS Assay for Identification of Small Molecule Agonists for Hypoxia Response Element Signaling Pathway (AID 914; active = well fitted activation curve with a large enough effect in the signal ratio, with a control signal flat, not every such curve was filed as active; the % refers to the signal ratio); details: ME-180 HRE-bla reporter, beta-lactamase ratio, CoCl2, 17 h; stronger effect = higher value
# Method in brief: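 qHTS titration; ME-180 HRE-bla cells; EC50 CoCl2 co-treatment, 17 h at 37 degrees Celsius; CCF4 dye, ex 405nm, em 460nm and 530nm; %Activity from ratio; AC50.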
# [4] = qHTS Assay for Identification of Small Molecule Agonists for Thrombopoietin (TPO) Signaling Pathway (AID 917)
# Method in brief: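 We measured Glycoprotein IIb promoter–luciferase output in IL-3-starved Ba/F3 murine cells expressing the human TPO receptor after 24 hrs at 37 C with compounds and 26 pM TPO.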
# [5] = Cell Viability - LYMP2-001 (AID 921); also: series mostly up to about 92 µM; nearly all actives have a fitted effect of over 70% in size
# Method in brief: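 qHTS, 1536-well; lymphoblastoid cells, 24 hr compound, 37 C; ATP by CellTiter-Glo, 30 min RT; luminescence; Hill-fit AC50.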
# [6] = target: Pyruvate kinase (Leishmania mexicana) (UniProt Q27686); test: qHTS Validation Assay for Inhibitors of Leishmania Mexicana Pyruvate Kinase (AID 945); also: potency is read from the fitted curve at half-maximal effect
# Chain of Pyruvate kinase (Leishmania mexicana) (Q27686 2-499 E452W): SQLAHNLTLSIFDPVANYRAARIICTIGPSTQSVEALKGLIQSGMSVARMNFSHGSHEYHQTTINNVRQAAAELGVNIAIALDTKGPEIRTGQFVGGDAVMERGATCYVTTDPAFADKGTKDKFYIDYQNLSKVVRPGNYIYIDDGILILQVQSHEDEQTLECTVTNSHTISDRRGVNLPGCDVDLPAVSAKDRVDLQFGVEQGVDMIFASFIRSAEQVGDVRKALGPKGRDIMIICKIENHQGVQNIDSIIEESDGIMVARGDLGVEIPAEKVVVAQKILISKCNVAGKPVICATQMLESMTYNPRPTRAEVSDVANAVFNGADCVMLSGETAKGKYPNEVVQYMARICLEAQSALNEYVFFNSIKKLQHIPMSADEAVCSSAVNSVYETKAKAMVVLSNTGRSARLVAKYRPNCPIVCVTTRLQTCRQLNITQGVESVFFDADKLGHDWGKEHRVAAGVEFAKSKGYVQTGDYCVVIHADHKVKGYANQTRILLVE
# Method in brief: (§1)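 Read-out: luminescence from PKLight stop/detection reagent, data normalized to DMSO. Reaction: 0.2 nM E451W LmPYK, 0.5 mM PEP, 0.1 mM ADP, pH 7.2, 1 h room temperature.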
# [7] = MultiTox-Fluor Cytotoxicity Assay - LYMP1-001 - Dead Cells (AID 946); also: potency is read from the fitted curve at half-maximal effect
# Method in brief: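 In this qHTS, 15 uM tetraoctylammonium bromide defined 100% and DMSO defined basal activity. Lymphoblastoid cells (LYMP1-001, 2500 per well) received compound for 16 hr at 37 C before a fluorogenic dead-cell substrate readout at 485/520 nm.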
# [8] = MultiTox-Fluor Cytotoxicity Assay - LYMP1-001 - Live Cells (AID 947)
# [9] = Cell Viability - LYMP1-002 - Assay at 16 hr (AID 948)
# Method in brief: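 Acute cytotoxicity is scored as a concentration-dependent fall in intracellular ATP in a human lymphoblastoid line (LYMP1-002) after 16 hr compound exposure at 37 C, measured by luciferase luminescence.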
# [10] = target: Pyruvate kinase PKM (Homo sapiens) (UniProt P14618); test: qHTS Assay for Activators of Human Muscle Pyruvate Kinase (AID 954; active = well fitted curve in the direction sought with a large enough effect, not every such curve was filed as active)
# Chain of Pyruvate kinase PKM (Homo sapiens) (P14618 whole entry, looked up): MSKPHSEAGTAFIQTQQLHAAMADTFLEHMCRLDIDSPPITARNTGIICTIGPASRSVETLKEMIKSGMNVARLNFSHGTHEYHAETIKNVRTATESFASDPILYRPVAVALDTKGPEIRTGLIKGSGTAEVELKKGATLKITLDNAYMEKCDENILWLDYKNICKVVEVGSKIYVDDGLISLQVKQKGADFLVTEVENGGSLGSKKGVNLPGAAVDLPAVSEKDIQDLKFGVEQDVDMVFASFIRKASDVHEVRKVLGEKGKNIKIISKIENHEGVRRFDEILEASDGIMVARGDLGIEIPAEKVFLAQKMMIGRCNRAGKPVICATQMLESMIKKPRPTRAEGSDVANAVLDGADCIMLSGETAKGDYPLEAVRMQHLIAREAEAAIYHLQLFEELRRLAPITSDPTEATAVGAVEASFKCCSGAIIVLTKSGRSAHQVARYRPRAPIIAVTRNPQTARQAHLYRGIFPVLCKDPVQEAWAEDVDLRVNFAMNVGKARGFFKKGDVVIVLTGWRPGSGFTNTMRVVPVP
# Method in brief: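 Enzyme was run at intermediate activity so both inhibitors and activators could be detected. ATP formed from ADP and PEP by 0.1 nM human PKM2 during a 1 h room-temperature incubation was quantified by coupled luciferase luminescence.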
# [11] = MultiTox-Fluor Cytotoxicity Assay - LYMP1-002 - Live Cells (AID 955);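 also: cells exposed to compound for 16 hours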; also: potency is read from the fitted curve at half-maximal effect
# Method in brief: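 Human lymphoblastoid LYMP1-002 cells, 2500/well, treated 16 h at 37 C in complete medium. Live-cell protease activity via GF-AFC fluorescence (Ex/Em 405/510) after 60 min reagent incubation; AC50 from Hill fits.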
# [12] = MultiTox-Fluor Cytotoxicity Assay - LYMP1-002 - Dead Cells (AID 960); also: nearly all actives have a fitted effect of over 60% in size; also: potency is read from the fitted curve at half-maximal effect
# Method in brief: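 Human lymphoblastoid LYMP1-002 cells, 2500/well, treated 16 h at 37 C; dead-cell protease cleavage of bis-AAF-R110 read by fluorescence (485/520); normalized to DMSO and 15 uM tetraoctylammonium bromide; AC50 from Hill fit.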
# [13] = MultiTox-Fluor Cytotoxicity Assay - LYMP1-003 - Dead Cells (AID 961);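 also: cells exposed to compound for 16 h at 37 °C; nearly all actives have a fitted effect of over 70% in size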
# Method in brief: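 Acute toxicity is scored as increased dead-cell protease activity in human lymphoblastoid LYMP1-003 cells after 16 h compound exposure in complete culture medium. Activity is normalized to DMSO basal and 15 uM tetraoctylammonium bromide as full response.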
# [14] = MultiTox-Fluor Cytotoxicity Assay - LYMP1-003 - Live Cells (AID 962);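 also: cells exposed to compound for 16 hours at 37 °C; cytotoxic hits lower the live-cell protease signal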
# Method in brief: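 LYMP1-003 lymphoblastoid cells, 2500/well in complete medium, treated 16 h at 37 C; live-cell protease cleavage of GF-AFC read by fluorescence (Ex/Em 405/510) after 60 min reagent; AC50 from Hill fits of concentration-response.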
# [15] = target: Muscarinic acetylcholine receptor M1 (Rattus norvegicus) (UniProt P08482); test: qHTS Assay for Antagonists of Acetylcholine Muscarinic M1 Receptor: Kinetic Measurement of Intracellular Calcium Response (AID 943); also: series mostly up to about 35 µM; nearly all actives have a fitted effect of over 75% in size
# Chain of Muscarinic acetylcholine receptor M1 (Rattus norvegicus) (P08482 whole entry, looked up): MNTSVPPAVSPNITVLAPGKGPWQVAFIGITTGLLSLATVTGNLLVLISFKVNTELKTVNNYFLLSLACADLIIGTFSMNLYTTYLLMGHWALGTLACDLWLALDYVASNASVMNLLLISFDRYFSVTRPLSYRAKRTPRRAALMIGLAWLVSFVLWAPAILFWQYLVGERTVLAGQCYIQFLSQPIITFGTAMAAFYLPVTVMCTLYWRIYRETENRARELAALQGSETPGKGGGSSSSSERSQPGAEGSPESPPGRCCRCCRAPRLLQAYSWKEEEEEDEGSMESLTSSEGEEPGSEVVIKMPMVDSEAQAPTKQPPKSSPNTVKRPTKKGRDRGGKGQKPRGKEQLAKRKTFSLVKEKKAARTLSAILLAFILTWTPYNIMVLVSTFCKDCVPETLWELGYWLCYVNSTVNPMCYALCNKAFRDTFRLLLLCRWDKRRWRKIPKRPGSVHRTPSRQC
# Method in brief: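 CHO cells expressing rat M1 receptor, Fluo-4 loaded, preincubated 10 min with compound, then stimulated with EC80 carbachol (100 nM final). Kinetic calcium fluorescence over 4 min; response taken as peak over basal signal.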
# [16] = target: Muscarinic acetylcholine receptor M1 (Rattus norvegicus) (UniProt P08482); test: qHTS Assay for Antagonists of Acetylcholine Muscarinic M1 Receptor: Measurement of IP-One Response (AID 944); also: nearly all actives have a fitted effect of over 75% in size
# Method in brief: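 CHO cells stably expressing rat M1, pretreated 10 min with compound, then stimulated 30 min with carbachol at EC80 (200 nM) in LiCl-containing buffer pH 7.4; IP1 accumulation read by HTRF competition (665/620 nm).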
# [17] = qHTS Assay for Identification of Small Molecule Agonists for NFkB Signaling Pathway (AID 928; calls by dose curve); details: NFkB beta-lactamase reporter cells, blue/green ratio
# Method in brief: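 ME-180 NFkB-bla cells carry a beta-lactamase reporter under an NFkB response element. Compound plus 10 pM TNF alpha (final) was applied for 5 hrs at 37 C. After 2 hrs with LiveBLAzer substrate, 460/530 nm emission was read at 405 nm excitation.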
# [18] = qHTS Assay for Identification of Small Molecule Antagonists for Thrombopoietin (TPO) Signaling Pathway (AID 918); details: TPO-dependent cell signaling reporter, antagonist mode; also: potency is read from the fitted curve at half-maximal effect; nearly all actives have a fitted effect of over 60% in size
# Method in brief: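 Murine Ba/F3 cells expressing human TPO receptor and a Glycoprotein IIb promoter-luciferase reporter, IL-3-starved overnight, treated with compound plus TPO at EC50 (26 pM final). After 24 h at 37 C, luminescence read to detect inhibitors.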
# [19] = target: Pyruvate kinase (Leishmania mexicana) (UniProt Q27686); test: qHTS Validation Assay for Activators of Leishmania Mexicana Pyruvate Kinase (AID 959)
# Method in brief: as §1
# [20] = target: Pyruvate kinase PKM (Homo sapiens) (UniProt P14618); test: qHTS Assay for Inhibitors of Human Muscle Pyruvate Kinase (AID 958); details: purified human PKM enzyme activity
# Method in brief: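 Human PKM2 activity is measured as ATP generation, detected by luciferase-coupled luminescence. The enzyme (0.1 nM) acts on 0.5 mM PEP and 0.1 mM ADP for 1 h at ambient temperature; data are normalized to uninhibited and full-inhibition wells.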
smiles,measurement,setting,value
C[C@]12CCC3c4ccc(O)cc4CCC3C1CCC2=O (some centres not stated),outcome,[1],inactive
same,outcome,[2],inactive
CCCCC1C(=O)N(c2ccccc2)N(c2ccccc2)C1=O,outcome,[1],inactive
same,activation,[3],-18.4% and -5.39%
same,Potency,[4],inactive
same,Potency,[5],inactive
same,outcome,[2],inactive
same,Potency,[6],inactive
same,Potency,[7],inactive
same,outcome,[8],inactive
same,Potency,[9],inactive
same,outcome,[10],inactive
same,Potency,[11],inactive
same,Potency,[12],inactive
same,outcome,[13],inactive
same,Potency,[14],inactive
O=C(O)CCc1nc(-c2ccccc2)c(-c2ccccc2)o1,outcome,[1],inactive
same,Potency,[4],inactive
same,outcome,[2],inactive
same,Potency,[6],inactive
same,outcome,[10],inactive
O=c1c(-c2ccc(O)cc2)coc2cc(O)ccc12,outcome,[1],inactive
same,Potency,[5],inactive
same,outcome,[2],inactive
same,Potency,[7],inactive
same,outcome,[8],inactive
same,Potency,[9],inactive
same,outcome,[10],inactive
same,Potency,[11],inactive
same,Potency,[12],inactive
same,outcome,[13],inactive
same,Potency,[14],inactive
c1ccc2c(Cc3c[nH]c4ccccc34)c[nH]c2c1,outcome,[1],inactive
same,outcome,[2],inactive
COc1ccccc1N1CCN(CCCNc2cc(=O)n(C)c(=O)n2C)CC1,outcome,[1],inactive
same,Potency,[4],inactive
same,outcome,[2],inactive
same,Potency,[6],inactive
same,outcome,[10],inactive
CCN(CC)CCOC(=O)c1ccc(N)cc1,outcome,[1],inactive
same,Potency,[4],inactive
same,outcome,[2],inactive
same,Potency,[6],inactive
same,outcome,[10],inactive
COc1cc(O)c2c(c1)C(=O)c1cc(C)cc(O)c1C2=O,outcome,[1],inactive
same,outcome,[2],inactive
NCCS,outcome,[1],inactive
same,Potency,[4],inactive
same,outcome,[2],inactive
same,outcome,[15],inactive
same,outcome,[16],inactive
same,Potency,[6],inactive
same,outcome,[10],inactive
CCN(CC)CCNC(=O)c1ccc(N)cc1,outcome,[1],inactive
same,Potency,[4],inactive
same,outcome,[2],inactive
same,outcome,[16],inactive
same,Potency,[6],inactive
same,outcome,[10],inactive
CC(C)OC(=O)C(C)(C)Oc1ccc(C(=O)c2ccc(Cl)cc2)cc1,outcome,[1],inactive
same,Potency,[4],inactive
same,outcome,[2],inactive
same,outcome,[10],inactive
CC(C)NCC(O)COc1cccc2[nH]ccc12 (configuration not stated),outcome,[1],inactive
same,Potency,[4],inactive
same,outcome,[2],inactive
same,Potency,[6],inactive
same,outcome,[10],inactive
CN(C)CCC(c1ccccc1)c1ccccn1 (configuration not stated),outcome,[1],inactive
same,Potency,[5],inactive
same,outcome,[2],inactive
same,Potency,[7],inactive
same,outcome,[8],inactive
same,Potency,[9],inactive
same,Potency,[11],inactive
same,Potency,[12],inactive
same,outcome,[13],inactive
same,Potency,[14],inactive
C[N+](C)(C)CCCCCC[N+](C)(C)C,outcome,[1],inactive
same,Potency,[4],inactive
same,outcome,[2],inactive
same,outcome,[15],inactive
same,outcome,[16],inactive
same,Potency,[6],inactive
same,outcome,[10],inactive
CC(=O)CCCCn1c(=O)c2c(ncn2C)n(C)c1=O,outcome,[1],inactive
same,Potency,[4],inactive
same,outcome,[2],inactive
same,outcome,[16],inactive
same,Potency,[6],inactive
same,outcome,[10],inactive
O=c1cc(-c2ccccc2)oc2cc(O)c(O)c(O)c12,outcome,[1],inactive
COc1ccc(-c2coc3cc(O)cc(O)c3c2=O)cc1,outcome,[1],inactive
same,outcome,[2],inactive
CCn1cc(C(=O)O)c(=O)c2ccc(C)nc21,outcome,[1],inactive
same,Potency,[5],inactive
same,outcome,[2],inactive
same,Potency,[7],inactive
same,outcome,[8],inactive
same,Potency,[9],inactive
same,Potency,[11],inactive
same,Potency,[12],inactive
same,outcome,[13],inactive
same,Potency,[14],inactive
O=C1NC(=O)C(c2ccccc2)(c2ccccc2)N1,outcome,[1],inactive
same,Potency,[4],inactive
same,Potency,[5],inactive
same,outcome,[2],inactive
same,Potency,[6],inactive
same,Potency,[7],inactive
same,Potency,[9],inactive
same,outcome,[10],inactive
same,Potency,[11],inactive
same,outcome,[13],inactive
same,Potency,[14],inactive
CCCNC(=O)NS(=O)(=O)c1ccc(Cl)cc1,outcome,[1],inactive
same,activation,[3],-1.93% and -16.9% and -21.4%
same,Potency,[4],inactive
same,Potency,[5],inactive
same,Potency,[17],0.447 µM (active)
same,outcome,[2],inactive
same,Potency,[6],inactive
same,Potency,[7],inactive
same,outcome,[8],inactive
same,Potency,[9],inactive
same,outcome,[10],inactive
same,Potency,[11],inactive
same,Potency,[12],inactive
same,outcome,[13],inactive
same,Potency,[14],inactive
O=C1NCC2(CCN(CCc3ccccc3)CC2)O1,outcome,[1],inactive
same,Potency,[4],inactive
same,outcome,[2],inactive
same,Potency,[6],inactive
same,outcome,[10],inactive
CC/C(=C(\c1ccccc1)c1ccc(OCCN(C)C)cc1)c1ccccc1,outcome,[1],inactive
same,Potency,[18],10 µM (active)
same,outcome,[2],inactive
same,Potency,[6],inactive
same,Potency,[7],50.1 µM (active)
same,outcome,[10],inactive
same,Potency,[11],31.6 µM (active)
same,Potency,[12],25.1 µM (active)
O=c1cc(-c2ccc(O)cc2)oc2cc(O)cc(O)c12,outcome,[1],inactive
same,Potency,[5],inactive
same,outcome,[15],inactive
same,outcome,[16],inactive
same,Potency,[6],12.6 µM (active)
same,Potency,[7],79.4 µM (active)
same,outcome,[10],inactive
same,outcome,[19],inactive
same,Potency,[12],inactive
same,Potency,[14],inactive
c1cc(-c2sc(-c3ccncc3)c(-c3ccncc3)c2-c2ccncc2)ccn1,activation,[3],-25.7%
CC(C)(C)c1ccc(C(O)CCCN2CCC(C(O)(c3ccccc3)c3ccccc3)CC2)cc1 (configuration not stated),activation,[3],3.01%
COc1cccc(-c2cc(=O)c3ccccc3o2)c1N,Potency,[20],15.8 µM (active)
same,outcome,[19],inactive
